Screens (PubChem BioAssay)
A selection: hits, their analogues and other compounds. The true share with any hit is near 4.7%.
D1 antag: blocks dopamine activation of the human D1 receptor; HEK293 TREx D1 cells, calcium flux, dopamine EC80; hits give low values; activity change, negative = inhibition, % at 10 µM; 3.2% of 360,000 active; AID 504652; in the data active = activity change below about -30%; note: % is set by controls: 0 for no effect and ±100 for the full control effect
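Kinetic fluorescence of a calcium dye serves as the read-out. D1-expressing Hek293 Trex cells, induced overnight at 30 C, are exposed to compound for 180 s before an EC80 dopamine addition, then read 180 s further.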
TRHR PAM: allosterically enhances the human TRH receptor; P34981; TRHR cells, fluo-8 calcium fluorescence, EC20 TRH enhancement; 0.66% of 360,000 active; AID 493056; enhancement, % at 2 µM; in the data active = enhancement above about 30%; note: 0% is about no effect
Target sequence (P34981 whole entry, looked up): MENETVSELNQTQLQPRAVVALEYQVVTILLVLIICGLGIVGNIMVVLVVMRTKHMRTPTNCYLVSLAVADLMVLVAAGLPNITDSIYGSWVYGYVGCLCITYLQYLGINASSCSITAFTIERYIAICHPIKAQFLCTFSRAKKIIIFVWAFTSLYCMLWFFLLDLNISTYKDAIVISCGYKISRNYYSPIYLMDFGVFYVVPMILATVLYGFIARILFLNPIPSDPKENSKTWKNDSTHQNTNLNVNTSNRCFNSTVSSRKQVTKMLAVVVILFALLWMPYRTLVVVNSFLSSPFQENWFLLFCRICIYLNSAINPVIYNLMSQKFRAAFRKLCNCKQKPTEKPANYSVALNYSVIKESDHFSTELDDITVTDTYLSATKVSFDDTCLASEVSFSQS
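TRHR-expressing cells loaded with fluo-8 calcium dye were read kinetically (ex 480/em 530) during compound addition, then stimulated with an EC20 of TRH (10 nM final). Enhancement of the Gq-mediated intracellular calcium response was scored.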
D1 agonist: human D1 receptor agonism; P21728; HEK293 T-REx D1 cells, calcium flux, agonist mode; activation, % at 2 µM; 1% of 360,000 active; note: 0% is about no effect
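Tetracycline-induced HEK293 TREx D1 cells, force-coupled to calcium signalling, were dye-loaded with a no-wash calcium kit. Compound was pin-added after a 10 s baseline. Fluorescence was read kinetically at 1 cycle/s for 180 s, with calcium rises flagged as agonism.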
D1 potentiator: human D1 dopamine receptor positive modulation | HEK293 TREx D1 cells, calcium flux, dopamine EC20 potentiation | AID 504651 | 0.036% of 360,000 active | potentiation, % at 10 µM | P21728; in the data active = potentiation above about 30%; note: 0% is about no effect
TRHR agonist: TRH receptor (human) agonism. activation, % at 2 µM. P34981. AID 493084. 0.18% of 360,000 active. TRHR cells, calcium flux fluo-8, FDSS agonist mode; note: 0% is about no effect
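Fluo-8-loaded TRHR cells; 10 s baseline, compound added, kinetic Ca2+ fluorescence read 1/s, agonist mode.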
An asterisk follows results filed as active. Cut-off read from the data, not from the text of the source, unless noted: active = activation above about 30%; inactive = the rest.

SMILES	D1 antag	TRHR PAM	D1 agonist	D1 potentiator	TRHR agonist
C=CCc1ccccc1OCc1nc2ccc(C)cc2[nH]1	-37.1*	7.1	21.4	-2.5	-0.9
COc1ccc(NC(=O)COc2cccc(C(F)(F)F)c2)cn1	1.6	23.0	0.5	0.1	0.5
COc1cc(C2C(=O)N(C3CCCCCC3)CC(=O)N2CCC2=CCCCC2)ccc1OC(C)C (stereo not given)	19.3	0.2	-4.1	-1.6	-0.2
COc1cccc(C=Nc2ccc(N3CCOCC3)cc2)c1O	-7.7	36.1*	4.2	4.5	-2.3
Cc1cc(C)c(Cn2c(=O)n(CCCC(=O)NCc3ccc4c(c3)OCO4)c(=O)c3sccc32)c(C)c1	-5.7	-4.1	1.4	0.8	-0.7
CCn1c(SCC(=O)Nc2nc3ccccc3s2)nnc1-c1ccc(Br)cc1	-8.3	-0.1	1.7	-3.5	0.3
COc1ccc(N(C)C(=O)CCn2cnc3onc(-c4ccc(F)cc4)c3c2=O)c(OC)c1	-0.3	-8.8	1.8	-2.4	-0.6
COc1cc(OC)c(N(C)C(=O)c2nn(C)c3c2CSc2ccccc2-3)cc1Cl	2.2	16.4	1.7	-1.1	0.6
Cc1ccc(Oc2ccc(Oc3ccc(C)cc3)nn2)cc1	0.9	11.8	44.0*	1.1	-0.9
Cc1c(NS(=O)(=O)c2ccc3c(c2)CCN3C(=O)C2CC2)c(=O)n(-c2ccccc2)n1C	-35.0*	-1.8	-0.3	-2.1	-0.8
O=C1C(Cl)=C(N2CCCCCC2)C(=O)N1c1ccc(Cl)cc1	5.5	8.0	2.6	6.0	0.7
CCOC(=O)N1CCC(NC(=O)c2cnn3c2NC(c2ccco2)CC3C(F)(F)F)CC1 (stereo not given)	-2.4	32.2*	1.7	-8.4	-0.7
COc1ccc(CCNCC(O)Cn2c3ccccc3c3ccccc32)cc1OC (stereo not given)	-18.9	-7.0	55.3*	-4.8	1.8
CCc1ccc(NCc2cc3cc(OC)c(OC)cc3n(CC(=O)Nc3cc(C)ccc3C)c2=O)cc1	-3.1	2.2	2.2	3.2	11.6
COc1ccc(C[C@H]2CN3C(=NC[C@@H]3C(C)C)N2C[C@H](C)NC(=O)c2ccc(C)c(Br)c2)cc1	17.2	-4.7	-1.5	-0.8	-0.5
COc1ccc(OC)c(-c2cc(C(=O)N3CCOCC3)no2)c1	-0.1	36.8*	0.5	-4.8	-1.0
Cc1ccc(/C=C2\Oc3c(ccc(O)c3CN3CCN(C)CC3)C2=O)cc1	2.8	-1.5	40.0*	3.6	10.1
Cc1ccc(NC(=O)CNC(=O)N2CC(=O)Nc3ccccc32)cc1F	-2.4	-4.1	2.6	-9.6	0.5
Cc1ccccc1C(=O)NCc1nc2cccnc2n1Cc1ccccc1	5.7	-1.9	-0.6	-2.6	0.7
COc1ccccc1NC(=O)Cc1c(C(=O)O)[nH]c2ccc(Cl)cc12	-21.6	-0.1	30.9*	-0.3	0.0
O=C(CN1CCN(C2CCCCC2)CC1)c1c[nH]c2ccccc12	-10.6	1.8	6.8	-0.9	0.9
COc1ccc(-c2noc(-c3ccc(NCCc4ccccc4)c([N+](=O)[O-])c3)n2)cc1	-4.4	-0.3	0.4	-0.8	-0.2
COc1cccc(/C=C/C(=C2/C(=O)N(c3ccccc3)N=C2C)c2ccc(Br)cc2)c1OC	-84.8*	-23.5	0.3	-11.2	0.4
COc1ccc(OCC(O)CN2C(=O)c3ccccc3C2=O)cc1 (stereo not given)	-0.5	-1.3	0.9	2.7	-0.7
COc1cc(C(=O)NCC(=O)N/N=C/c2ccccn2)cc(OC)c1OC	6.2	34.9*	-2.4	0.9	0.6
SMILES	D1 antag	TRHR PAM	D1 agonist	D1 potentiator	TRHR agonist
O=C(NCc1ccc(Cl)cc1)C1CCN(S(=O)(=O)c2ccc3c(c2)CCCN3C(=O)C2CCC2)CC1	-5.6	-5.5	5.1	-5.4	-0.1
Cc1cc(C)c(NC(=O)Nc2ccc3snnc3c2)c(C)c1	-29.5	7.7	29.3	-3.0	1.5
Cc1c(NC(=S)NC(=O)c2ccc(-c3ccc(Cl)cc3)o2)cccc1C(=O)O	-30.8*	5.3	-3.7	-4.8	-0.3
CCn1c(/C(C#N)=C/c2ccccc2Cl)nc2ccccc21	1.4	49.6*	0.7	0.7	0.9
CCOc1ccc(N2C(=O)/C(=C\c3ccc(OC)c(O)c3)S(=O)(=O)C2c2cccc([N+](=O)[O-])c2)cc1 (stereo not given)	-73.2*	-4.2	1.7	-14.7	-1.5
CCN(CC)c1nn2c(=O)c(C(=O)NCCc3ccc(C)cc3)cnc2s1	7.8	-12.8	-0.3	-5.3	0.0
CS(=O)(=O)N(Cc1ccc(Cl)cc1)c1ccc(C(=O)Nc2cccnc2)cc1	-38.2*	19.3	15.7	-9.8	1.4
CCC(/C=N/NC(=O)c1ccccc1F)CC	-37.2*	-0.6	3.9	-8.7	0.4
CCNC1=C(Cl)C(=O)c2ccccc2C1=O	-35.9*	-5.4	7.4	-3.2	-1.2
C/C(=N\Nc1ccccc1[N+](=O)[O-])c1ccc(N2CCOCC2)cc1	-9.0	3.7	2.0	9.0	-0.3
CS(=O)(=O)c1ccc(C(=O)Nc2ccc(N3CCOCC3)cc2)c(Cl)c1	9.2	-1.0	3.0	-4.1	0.4
CCC1=NN2C(=N)/C(=C/c3c(C)nn(-c4ccccc4)c3Cl)C(=O)N=C2S1	-4.8	-2.8	-0.2	-3.5	-0.6
CCOc1ccc(NC(=O)Nc2cc(OCC(F)(F)F)cc(OCC(F)(F)F)c2)cc1	-36.8*	5.4	16.6	-3.4	0.5
O=C(Cc1ccc([N+](=O)[O-])cc1)OCc1ccc([N+](=O)[O-])cc1	-19.1	-7.7	5.0	-11.6	-1.1
Cc1cccc(C)c1-n1ncc(C(=O)N2CCN(c3ncccn3)CC2)c1C1CCN(C(=O)OC(C)(C)C)CC1	24.9	7.0	0.6	-0.4	-0.3
CN(C)S(=O)(=O)c1ccc(NCC2COc3ccccc3O2)c([N+](=O)[O-])c1 (stereo not given)	4.9	-3.7	2.8	-0.6	0.2
C/C(=N\NC(=O)c1c(Cl)cnn1C)c1ccc(NC(=O)c2ccc(Br)o2)cc1	-43.2*	11.8	2.2	-7.7	-0.5
O=[N+]([O-])c1ccc(N/N=C/c2cccc(O)c2O)c(S(=O)(=O)N2CCOCC2)c1	-76.5*	-2.0	57.9*	-13.1	0.1
Cc1ccc(C(=O)N[C@@H](C)CN2C3=NC[C@H](C(C)C)N3C[C@H]2Cc2ccc(O)cc2)cc1Br	-57.0*	-5.1	-1.5	-5.8	0.0
COc1ccc(CCNC(=O)c2cc3c(=O)[nH]c4ccc(C)cc4c3s2)cc1OC	-21.0	1.3	0.9	-2.1	0.6
COc1ccc(C(=O)N2CC(=O)Nc3ccc(C)cc3C2c2ccccc2)c(OC)c1 (stereo not given)	-45.4*	2.8	3.7	0.6	0.5
c1ccc(N2CCN(c3ncnc4[nH]ncc34)CC2)cc1	-34.6*	0.4	2.5	-1.6	-0.3
CN1CCN(c2nc(-c3ccco3)cc(C(F)(F)F)n2)CC1	-67.8*	-0.5	-0.6	-5.2	0.4
